{
  "source": "the supplement of paper PMC8728848",
  "assay_in_all_cases": "glycan array binding signal (z-score within array); higher = stronger binding",
  "conditions_in_all_cases": "glycan notation: IUPAC condensed, linker removed",
  "key": {"[1]": {"target": "Gal(b1-4)GlcNAc(b1-3)Gal(b1-4)GlcNAc(b1-3)Gal(b1-4)GlcNAc(b1-2)Man(a1-3)[Gal(b1-4)GlcNAc(b1-3)Gal(b1-4)GlcNAc(b1-3)Gal(b1-4)GlcNAc(b1-2)Man(a1-6)]Man(b1-4)GlcNAc(b1-4)[Fuc(a1-6)]GlcNAc", "procedure,_shortened": "(§1)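 The binding signal is a Z-score computed within each array and averaged over linkers. Arrays of the same protein sequence at different concentrations or buffers were also averaged together. Data originate from 3228 arrays in the Consortium for Functional Glycomics database, kept only where the protein sequence was available.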"}, "[2]": {"target": "Gal(b1-4)GlcNAc(b1-3)Gal(b1-4)GlcNAc(b1-3)Gal(b1-4)GlcNAc(b1-2)[Gal(b1-4)GlcNAc(b1-3)Gal(b1-4)GlcNAc(b1-3)Gal(b1-4)GlcNAc(b1-6)]Man(a1-6)[Gal(b1-4)GlcNAc(b1-3)Gal(b1-4)GlcNAc(b1-3)Gal(b1-4)GlcNAc(b1-2)Man(a1-3)]Man(b1-4)GlcNAc(b1-4)[Fuc(a1-6)]GlcNAc", "procedure,_shortened": "as §1"}, "[3]": {"target": "Gal(b1-4)GlcNAc(b1-3)Gal(b1-4)GlcNAc(b1-3)Gal(b1-4)GlcNAc(b1-3)Gal(b1-4)GlcNAc(b1-2)Man(a1-3)[Gal(b1-4)GlcNAc(b1-3)Gal(b1-4)GlcNAc(b1-3)Gal(b1-4)GlcNAc(b1-3)Gal(b1-4)GlcNAc(b1-2)Man(a1-6)]Man(b1-4)GlcNAc(b1-4)GlcNAc", "procedure,_shortened": "as §1"}, "[4]": {"target": "Gal(b1-4)GlcNAc(b1-3)Gal(b1-4)GlcNAc(b1-3)Gal(b1-4)GlcNAc(b1-3)Gal(b1-4)GlcNAc(b1-2)[Gal(b1-4)GlcNAc(b1-3)Gal(b1-4)GlcNAc(b1-3)Gal(b1-4)GlcNAc(b1-3)Gal(b1-4)GlcNAc(b1-6)]Man(a1-6)[Gal(b1-4)GlcNAc(b1-3)Gal(b1-4)GlcNAc(b1-3)Gal(b1-4)GlcNAc(b1-3)Gal(b1-4)GlcNAc(b1-2)Man(a1-3)]Man(b1-4)GlcNAc(b1-4)[Fuc(a1-6)]GlcNAc", "procedure,_shortened": "as §1"}, "[5]": {"target": "Gal(b1-4)GlcNAc(b1-3)Gal(b1-4)GlcNAc(b1-3)Gal(b1-4)GlcNAc(b1-3)Gal(b1-4)GlcNAc(b1-3)Gal(b1-4)GlcNAc(b1-2)[Gal(b1-4)GlcNAc(b1-3)Gal(b1-4)GlcNAc(b1-3)Gal(b1-4)GlcNAc(b1-3)Gal(b1-4)GlcNAc(b1-3)Gal(b1-4)GlcNAc(b1-6)]Man(a1-6)[Gal(b1-4)GlcNAc(b1-3)Gal(b1-4)GlcNAc(b1-3)Gal(b1-4)GlcNAc(b1-3)Gal(b1-4)GlcNAc(b1-3)Gal(b1-4)GlcNAc(b1-2)Man(a1-3)]Man(b1-4)GlcNAc(b1-4)[Fuc(a1-6)]GlcNAc", "procedure,_shortened": "as §1"}, "[6]": {"target": "Gal(b1-4)GlcNAc(b1-6)[Gal(b1-4)GlcNAc(b1-3)]GalNAc", "procedure,_shortened": "as §1"}, "Gal3S(b1-3)GlcNAc": {"target": "Gal3S(b1-3)GlcNAc", "procedure,_shortened": "as §1"}, "Gal3S(b1-4)Glc6S": {"target": "Gal3S(b1-4)Glc6S", "procedure,_shortened": "as §1"}, "[7]": {"target": "Gal3S(b1-4)[Fuc(a1-3)]GlcNAc6S", "procedure,_shortened": "as §1"}, "GalNAc(b1-4)GlcNAc6S": {"target": "GalNAc(b1-4)GlcNAc6S", "procedure,_shortened": "as §1"}, "[8]": {"target": "GlcNAc(a1-4)Gal(b1-4)GlcNAc(b1-3)Gal(b1-4)GlcNAc(b1-3)Gal(b1-4)GlcNAc", "procedure,_shortened": "as §1"}, "[9]": {"target": "GlcNAc(a1-4)Gal(b1-4)GlcNAc(b1-3)Gal(b1-4)[Fuc(a1-3)]GlcNAc(b1-3)Gal(b1-4)[Fuc(a1-3)]GlcNAc", "procedure,_shortened": "as §1"}, "GlcNAc(b1-3)Fuc": {"target": "GlcNAc(b1-3)Fuc", "procedure,_shortened": "as §1"}, "[10]": {"target": "GlcNAc(b1-3)Gal(b1-4)GlcNAc(b1-3)Gal(b1-4)GlcNAc(b1-2)Man(a1-3)[GlcNAc(b1-3)Gal(b1-4)GlcNAc(b1-3)Gal(b1-4)GlcNAc(b1-2)Man(a1-6)]Man(b1-4)GlcNAc(b1-4)[Fuc(a1-6)]GlcNAc", "procedure,_shortened": "as §1"}, "GlcNAc(b1-3)GalNAc": {"target": "GlcNAc(b1-3)GalNAc", "procedure,_shortened": "as §1"}, "[11]": {"target": "GlcNAc(b1-3)[GlcNAc(b1-6)]GalNAc", "procedure,_shortened": "as §1"}, "Man(a1-6)Man": {"target": "Man(a1-6)Man", "procedure,_shortened": "as §1"}, "[12]": {"target": "Neu5Ac(a2-3)Gal(b1-3)[Neu5Ac(a2-3)Gal(b1-4)]GlcNAc", "procedure,_shortened": "as §1"}, "[13]": {"target": "Neu5Ac(a2-3)Gal(b1-4)GlcNAc", "procedure,_shortened": "as §1"}, "[14]": {"target": "Neu5Ac(a2-3)Gal(b1-4)GlcNAc(b1-3)Gal(b1-4)GlcNAc(b1-2)Man(a1-3)[Neu5Ac(a2-3)Gal(b1-4)GlcNAc(b1-3)Gal(b1-4)GlcNAc(b1-2)Man(a1-6)]Man(b1-4)GlcNAc(b1-4)GlcNAc", "procedure,_shortened": "as §1"}, "[15]": {"target": "Neu5Ac(a2-3)Gal(b1-4)[Fuc(a1-3)]GlcNAc(b1-3)Gal(b1-4)[Fuc(a1-3)]GlcNAc(b1-3)Gal(b1-4)[Fuc(a1-3)]GlcNAc", "procedure,_shortened": "as §1"}, "[16]": {"target": "Neu5Ac(a2-3)Gal6S(b1-4)GlcNAc", "procedure,_shortened": "as §1"}, "[17]": {"target": "Neu5Ac(a2-3)[Neu5Ac(a2-6)]GalNAc", "procedure,_shortened": "as §1"}, "[18]": {"target": "Neu5Ac(a2-6)Gal(b1-4)GlcNAc(b1-2)Man(a1-3)[Neu5Ac(a2-3)Gal(b1-4)GlcNAc(b1-2)Man(a1-6)]Man(b1-4)GlcNAc(b1-4)GlcNAc", "procedure,_shortened": "as §1"}, "[19]": {"target": "Neu5Ac(a2-6)Gal(b1-4)GlcNAc(b1-3)Gal(b1-4)GlcNAc", "procedure,_shortened": "as §1"}, "[20]": {"target": "Neu5Ac(a2-6)Gal(b1-4)GlcNAc(b1-3)Gal(b1-4)GlcNAc(b1-3)[Neu5Ac(a2-6)Gal(b1-4)GlcNAc(b1-3)Gal(b1-4)GlcNAc(b1-6)]GalNAc", "procedure,_shortened": "as §1"}, "[21]": {"target": "Neu5Ac(a2-6)Gal(b1-4)GlcNAc(b1-6)[Gal(b1-3)GlcNAc(b1-3)]Gal(b1-4)Glc", "procedure,_shortened": "as §1"}, "[22]": {"target": "Neu5Ac(a2-6)GlcNAc(b1-4)GlcNAc", "procedure,_shortened": "as §1"}, "Neu5Ac(a2-8)Neu5Ac": {"target": "Neu5Ac(a2-8)Neu5Ac", "procedure,_shortened": "as §1"}, "[23]": {"target": "Neu5Ac(a2-8)Neu5Ac(a2-8)Neu5Ac(a2-3)Gal(b1-4)Glc", "procedure,_shortened": "as §1"}, "[24]": {"target": "Neu5Ac(a2-8)Neu5Ac(a2-8)Neu5Ac(a2-3)[GalNAc(b1-4)]Gal(b1-4)Glc", "procedure,_shortened": "as §1"}},
  "note": "The full list was thinned out, with the strongest signals kept by preference.",
  "data": [
    {"binder": "Gal 1 (Mus musculus), P16045 (protein) MACGLVASNLNLKPGECLKVRGEVASDAKSFVLNLGKDSNNLCLHFNPRFNAHGDANTIVCNTKEDGTWGTEHREPAFPFQPGSITEVCITFDQADLTIKLPDGHEFKFPNRLNMEAINYMAADGDFKIKCVAFE", "values": [
      {"measurement": "glycan array binding signal (z-score)", "setting": "[1]", "value": 2.53},
      {"measurement": "glycan array binding signal (z-score)", "setting": "[2]", "value": 3.89},
      {"measurement": "glycan array binding signal (z-score)", "setting": "[3]", "value": 2.54},
      {"measurement": "glycan array binding signal (z-score)", "setting": "[4]", "value": 3.42},
      {"measurement": "glycan array binding signal (z-score)", "setting": "[5]", "value": 3.46},
      {"measurement": "glycan array binding signal (z-score)", "setting": "[6]", "value": -0.011},
      {"measurement": "glycan array binding signal (z-score)", "setting": "Gal3S(b1-3)GlcNAc", "value": 2.76},
      {"measurement": "glycan array binding signal (z-score)", "setting": "Gal3S(b1-4)Glc6S", "value": 0.672},
      {"measurement": "glycan array binding signal (z-score)", "setting": "[7]", "value": 2.69},
      {"measurement": "glycan array binding signal (z-score)", "setting": "GalNAc(b1-4)GlcNAc6S", "value": -0.452},
      {"measurement": "glycan array binding signal (z-score)", "setting": "[8]", "value": -0.404},
      {"measurement": "glycan array binding signal (z-score)", "setting": "[9]", "value": -0.015},
      {"measurement": "glycan array binding signal (z-score)", "setting": "GlcNAc(b1-3)Fuc", "value": -0.43},
      {"measurement": "glycan array binding signal (z-score)", "setting": "[10]", "value": -0.19},
      {"measurement": "glycan array binding signal (z-score)", "setting": "GlcNAc(b1-3)GalNAc", "value": -0.094},
      {"measurement": "glycan array binding signal (z-score)", "setting": "[11]", "value": -0.292},
      {"measurement": "glycan array binding signal (z-score)", "setting": "Man(a1-6)Man", "value": 0.23},
      {"measurement": "glycan array binding signal (z-score)", "setting": "[12]", "value": 0.068},
      {"measurement": "glycan array binding signal (z-score)", "setting": "[13]", "value": -0.256},
      {"measurement": "glycan array binding signal (z-score)", "setting": "[14]", "value": 1.31},
      {"measurement": "glycan array binding signal (z-score)", "setting": "[15]", "value": -0.083},
      {"measurement": "glycan array binding signal (z-score)", "setting": "[16]", "value": -0.411},
      {"measurement": "glycan array binding signal (z-score)", "setting": "[17]", "value": -0.3},
      {"measurement": "glycan array binding signal (z-score)", "setting": "[18]", "value": -0.219},
      {"measurement": "glycan array binding signal (z-score)", "setting": "[19]", "value": -0.348},
      {"measurement": "glycan array binding signal (z-score)", "setting": "[20]", "value": 1.13},
      {"measurement": "glycan array binding signal (z-score)", "setting": "[21]", "value": 0.027},
      {"measurement": "glycan array binding signal (z-score)", "setting": "[22]", "value": -0.34},
      {"measurement": "glycan array binding signal (z-score)", "setting": "Neu5Ac(a2-8)Neu5Ac", "value": -0.093},
      {"measurement": "glycan array binding signal (z-score)", "setting": "[23]", "value": -0.347},
      {"measurement": "glycan array binding signal (z-score)", "setting": "[24]", "value": -0.144}
    ]}
  ]
}
